Compounds without any hit were thinned out: in the full panel of roughly 83,000, 20% have a hit.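 96-well plates, one dose, 48 hours. Percent growth reported; active if below 10.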 Values without a mark were called inactive. The source made the active and inactive calls.

Assay in all cases: NCI-60 one-dose screen, 48 h (100 = growth as untreated, 0 = no growth, -100 = all killed)
What all share (conditions): 10 µM unless noted

In assay [1] the test system is NCI-H23 lung.
For assay [2], the system named is NCI-H322M lung.
For assay [3], the system named is NCI-H460 lung.
The test system of assay [4] is HOP-92 NSCLC.
Assay [5] deals with NCI-H522 lung.
Assay [6] relates to A549/ATCC NSCLC.
In assay [7] the test system is 786-0 renal.
The subject of assay [8] is COLO 205 colon.
In assay [9] the test system is DU-145 prostate.
For assay [10], the system named is K-562 leukemia.
Assay [11] has as its system MALME-3M melanoma.
Assay [12] deals with MDA-MB-231 breast.
Assay [13] deals with RXF 393 renal.
The subject of assay [14] is SF-268 CNS.
Assay [15] deals with SF-295 CNS.
Assay [16] relates to SF-539 CNS.
Assay [17] deals with UACC-257 melanoma.
For assay [18], the system named is M14 melanoma.
The subject of assay [19] is HCT-15 colon.
The test system of assay [20] is HOP-62 NSCLC.

As to `COc1cc2cc3c(=O)n4c(cc5cc(OC)ncc54)c(=O)n3c2cn1`, the growth was 101% in [1]; 97.4% in assay [2]; 107% in assay [3]; 114% in assay [4]; 99.2% in [5]; 102% in [6]. In addition, the growth in assay [7] is 99.1%; in assay [8], 114%; in [9], 106%; in assay [10] it was 102%; in assay [11] it was 93.1%; in assay [12], 109%. Further, the growth in assay [13] was 106%; in [14], 102%; in assay [15], 87.7%; in assay [16], 106%; in assay [17], 110%; in assay [18], 105%. The growth in [19] was 106%.
Take `O=c1nc2sc3nc4ccccc4cc3cc-2s1`: the growth in assay [1] is 101%; in assay [2], 106%; in [3], 106%; in assay [4], 125%; in assay [5], 122%; in assay [6] it was 117%. The growth is 103% in assay [7]; 127% in [8]; 114% in [9]; 116% in [11]; 108% in assay [12]; 117% in assay [13]. Also, the growth in assay [14] is 132%; in assay [15], 104%; in assay [16], 101%; in assay [17], 98.8%; in assay [18], 100%; in assay [19] it was 104%.
Consider `COc1cc(NC(=O)CCSc2nc3ccccc3c(=O)n2Cc2ccccc2)cc(OC)c1OC`, for which the growth in assay [1] was 89.7%; in [2], 75.8%; in [3], 94.6%; in assay [4] it was 54.5%; in assay [5], 4.12% (active); in assay [6], 72.7%. Moreover, the growth is 83.4% in assay [7]; 118% in assay [8]; 97.5% in assay [9]; 81.2% in [10]; 82% in [11]; 64.9% in [12]. Besides, the growth is 92.3% in assay [13]; 81.9% in assay [14]; 75.3% in assay [15]; 72.9% in [16]; 89.5% in assay [17]; 94.7% in [18]. Further, the growth in assay [19] is 92.5%.
In the case of `O=c1oc2ccc(Br)cc2c(=O)n1-c1ccc(I)cc1F`, the growth was 1.15% (active) in [1]; 4.56% (active) in assay [2]; 3.43% (active) in [3]; -16.6% (active) in assay [4]; -13.4% (active) in assay [5]; 6.38% (active) in [6]. Further, the growth is 2.68% (active) in assay [7]; 51.2% in [8]; 13.6% in assay [9]; 5.48% (active) in [10]; -28.3% (active) in assay [11]; -19.1% (active) in assay [12]. For the same compound, the growth in [13] was -1.04% (active); in [14], 6.16% (active); in assay [15], -61.3% (active); in assay [16] it was 1.29% (active); in assay [17], -16.3% (active); in [18], -9.72% (active). Besides, in [19], the growth is 1.62% (active).
Turning to `O=c1oc2ccc(I)cc2c(=O)n1-c1ccc(Br)cc1F`, the growth in assay [1] was 5.56% (active); in assay [2], 5.24% (active); in assay [3], 2.84% (active); in assay [4], -11.7% (active); in assay [5], -10% (active); in assay [6], 7.12% (active). For the same compound, the growth in assay [7] was 4.56% (active); in [8] it was 50.3%; in assay [9], 16.6%; in [10], 7.02% (active); in assay [11] it was -26.7% (active); in [12], -21.2% (active). For the same compound, the growth in assay [13] is 3.07% (active); in assay [14], 9.55% (active); in assay [15] it was -58.1% (active); in assay [16], 4.36% (active); in [17], -13.6% (active); in assay [18], -0.737% (active). The growth in assay [19] is -7.61% (active).
Regarding `Cn1c2c(c(=O)[nH]c1=O)NC1=C(C(=O)c3ccccc31)C1(C=C(O)c3ccccc31)N2` (stereo not given), the growth in assay [1] was 109%; in assay [2], 113%; in assay [3], 111%; in [4], 75.7%; in assay [5], 99.9%; in assay [6] it was 102%. The growth was 97.7% in [7]; 121% in assay [8]; 89% in [9]; 112% in assay [10]; 124% in [11]; 105% in assay [12]. Also, the growth in assay [14] is 103%; in [15] it was 135%; in [16], 107%; in assay [17] it was 115%; in assay [18] it was 96.8%; in assay [19], 96.9%.
As for `COc1ccc(CCN2CCC(CN(C)Cc3cnn(-c4ccccc4)c3)CC2)cc1`, the growth in assay [1] was 31.9%; in assay [2], 46.4%; in [3], 3.48% (active); in [4] it was 37.3%; in assay [5], 43.7%; in assay [6], 4.78% (active). Moreover, the growth in [7] was 25.6%; in [8] it was 30.1%; in assay [9] it was 28.6%; in [10] it was 10.4%; in assay [11], 18.4%; in assay [12] it was 21.6%. Besides, the growth in assay [13] was 35%; in assay [14], 21%; in [15], 47.5%; in assay [16] it was 19.7%; in assay [17], 19.1%; in assay [18], -19.2% (active). Moreover, the growth in assay [19] is 26.2%.
With `O=c1oc2ccc(-c3ccc(F)cc3F)cc2c(=O)n1-c1cccc(C(F)(F)F)c1`, the growth in assay [1] was 1.75% (active); in [20], 3.5% (active); in assay [3] it was 4.14% (active); in [4], -26.6% (active); in assay [5] it was -10.7% (active); in [6], 7.26% (active). Besides, the growth in assay [7] was 0.874% (active); in [8], 17.9%; in assay [9], 20.1%; in assay [10] it was 10.9%; in assay [11], -24% (active); in assay [12], -16% (active). The growth was -8.07% (active) in assay [13]; 12.7% in assay [14]; -0.824% (active) in assay [15]; 9.91% (active) in [16]; -14.2% (active) in [17]; 18.3% in assay [18]. In addition, the growth in assay [19] was 13%.

The record behind these values is PubChem BioAssay (NCI).
